The source of these data is PubChem BioAssay AID793 (The Scripps Research Institute Molecular Screening Center, 2007).

Several values for one entry are separate records, joined by “and”; a condition that tells them apart may be missing. Identical values can stand only once. The campaign covered roughly 140,000 compounds. About 1,400 (1%) were called active. Cut-off read from the data, not from the text of the source: active = inhibition above about 17%; inactive = the rest. Many of the other results were omitted from the sample, so actives are more common in it than they were. Some compounds were tested as several samples or in several runs, with calls that do not always agree.

Broadly, the inhibition is the drop in the measured response relative to a control, in per cent.

Neuropeptide Y receptor type 2 (Homo sapiens), sequence (P49146 whole entry, looked up): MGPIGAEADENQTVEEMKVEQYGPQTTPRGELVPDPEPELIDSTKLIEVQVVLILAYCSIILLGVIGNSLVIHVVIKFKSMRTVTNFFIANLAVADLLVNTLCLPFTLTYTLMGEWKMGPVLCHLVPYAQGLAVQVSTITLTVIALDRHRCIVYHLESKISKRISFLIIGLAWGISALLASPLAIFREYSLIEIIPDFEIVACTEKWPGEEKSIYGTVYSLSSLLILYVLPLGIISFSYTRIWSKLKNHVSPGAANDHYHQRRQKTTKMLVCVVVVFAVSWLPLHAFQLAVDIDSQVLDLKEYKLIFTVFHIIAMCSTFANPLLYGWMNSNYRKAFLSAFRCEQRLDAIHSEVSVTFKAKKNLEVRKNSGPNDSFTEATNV

The assay concerns the target Neuropeptide Y receptor type 2 (Homo sapiens) (UniProt P49146). Kind of assay: NPY-Y2 receptor antagonists, primary screen, cell-based (AID 793).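 Note: 0% = vehicle with agonist challenge and 100% = reference antagonist with challenge.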 To be noted: NPY-Y2 expressing cells, antagonist mode; at 2.7 µM; stronger effect = higher value.
As to `C/C(N)=C(/C#N)C(=O)COC(=O)c1cc(-c2ccc(C)cc2)nc2ccccc12`, the inhibition is -0.91% (inactive).

As for `O=C(NCCOc1ccccc1)c1ccccc1`, the inhibition is 0.21% (inactive).

On to `CN(CC(=O)Nc1ccc(S(=O)(=O)N2CCCC2)cc1)Cc1ccc(Cl)c(Cl)c1`, for which the inhibition was 1.24% (inactive).

For `CCC[C@@H]1C[C@@]1(CCC)[C@@H](NC(=O)c1ccccc1)c1ccc(C(=O)OC)cc1`, the inhibition was 6.17% (inactive).

On to `COc1ccc(-c2noc(-c3ccc(C)cc3)n2)cc1`, for which the inhibition was 2.85% (inactive).

For `CCN(CC)c1ccc(C2C3CCCCC3(O)CCN2CC(=O)Nc2ccccc2)cc1` (centres undefined), the inhibition was 5.72% (inactive).

`O=C(NC1CC1)c1cccc(Br)c1`: the inhibition is 1.02% (inactive).

With `Cc1cccc(NC(=O)/C=C/c2ccc3c(c2)OCO3)n1`, the inhibition was 3.73% (inactive).

On to `Cc1cc(NC(=O)COC(=O)COc2ccc(Cl)cc2C)c([N+](=O)[O-])cc1C`, for which the inhibition is 5.09% (inactive).

`Cc1nn2c3ccccc3nc2n(C)c1=O`: the inhibition is 10.8% (inactive).

With `CC(Nc1nc(N2CCCC2)nc2ccccc12)c1ccccc1` (centres undefined), the inhibition is 54.6% (active).

In the case of `COc1ccc(Cn2c(-c3ccc(Cl)cc3)c[n+]3ccccc23)cc1`, the inhibition is 1.35% (inactive).

`COc1ccc(-c2oc3ncn(Cc4ccco4)c(=N)c3c2-c2ccc(OC)cc2)cc1`: the inhibition is 18.1% (active).

With `Cc1ccc(Sc2cc(N3CCOCC3)nc(-c3ccccc3)n2)cc1`, the inhibition was -0.14% (inactive).

In the case of `CCCCNC(=O)C1(c2ccc(OC)cc2)CCOCC1`, the inhibition was 3.6% (inactive).

`CCOc1ccc(S(=O)(=O)N/N=C(\C)c2ccc(Cl)c(Cl)c2Cl)cc1`: the inhibition was 17.4% (active).

In the case of `Cc1cc(C)n(CC(O)CN(c2ccccc2)S(=O)(=O)c2ccc3ccccc3c2)n1` (centres undefined), the inhibition is -0.03% (inactive).

In the case of `CNC(=S)NNC(=O)c1sccc1OCc1ccccc1`, the inhibition is -0.16% (inactive).

With `O=C(Nc1ccccc1)OCc1cn(-c2ccc(Cl)cc2)nn1`, the inhibition is 12% (inactive).

With `Cc1ccc(C(=O)C[n+]2cc(-c3ccccc3)n3c2CCCCC3)cc1`, the inhibition is 13.7% (inactive) and 24.1% (active).

Turning to `CCS(=O)(=O)n1nc(-c2ccccc2)nc1SCc1ccccc1`, the inhibition was 11.5% (inactive).

For `O=C1CCCC(O)=C1C=NCCc1ccccc1`, the inhibition was 1.66% (inactive).

As to `O=C(CC(=O)Nc1ccc(Cl)c(Cl)c1)N/N=C/c1ccc(O)cc1`, the inhibition is -3.17% (inactive).

On to `CCC1(CC)Cc2ccccc2-c2nc3ccccc3c(=O)n21`, for which the inhibition is 7.5% (inactive).

For the compound `CC(=O)c1c(Nc2ccccc2)sc(C(=O)c2ccccc2)c1C`, the inhibition was 14.2% (inactive).

As for `COc1ccc(-c2cc(C(=O)n3cnc4ccccc43)c3ccccc3n2)cc1`, the inhibition was 58.8% (active).

Consider `Cc1ccc(-n2nc3c(c2NC(=O)CCC2CCCCC2)CS(=O)C3)cc1` (centres undefined), for which the inhibition was 6.05% (inactive).

As to `O=C(Cn1nc(CNc2ccc(Cl)cc2)[n+]2c1CCCCC2)c1ccc(Cl)cc1`, the inhibition was 0.53% (inactive).

With `O=S(=O)(O)c1nc2ccccc2n1Cc1ccc(Cl)cc1`, the inhibition was 3% (inactive).

On to `C(=C\c1ccccc1)/CSc1nnc(-c2cccnc2)n1Cc1ccco1`, for which the inhibition is 7.64% (inactive).

Take `N#CCOc1ccc(C2=NO[C@@H]3[C@@H]4C[C@@H]([C@H]5C(=O)N(c6ccc7c(c6)OCO7)C(=O)[C@@H]45)[C@H]23)cc1`: the inhibition was 3.09% (inactive).

For `COc1cc(C(=O)Nc2oc(-c3ccccc3)c(-c3ccccc3)c2C#N)cc(OC)c1OC`, the inhibition was 0.05% (inactive).

As for `Cc1cc(C(=O)N/N=C/c2cc([N+](=O)[O-])cc(C)c2O)n[nH]1`, the inhibition is 9.9% (inactive).

For the compound `CCC(c1nnnn1C1CCCC1)N(Cc1cccs1)Cc1cc2cccc(C)c2[nH]c1=O` (centres undefined), the inhibition was 18% (active).

For the compound `CCOc1ccc(C(O)Cc2nc3ccccc3n2C)cc1` (centres undefined), the inhibition is 0.15% (inactive).

`Cc1ccc(S(=O)(=O)c2ccc(Cl)cc2)cc1S(=O)(=O)NC(C(=O)O)C(C)C` (centres undefined): the inhibition is -0.6% (inactive).

Take `C=CCn1c(=N)n(CC(O)COc2ccc(OC)cc2)c2ccccc21` (centres undefined): the inhibition was 10.5% (inactive).

In the case of `COc1ccc(-c2nc3ccccc3n2CCC(C)C)cc1OC`, the inhibition was 19.5% (active).

For the compound `COc1ccccc1Nc1ncnc2c1oc1ccccc12`, the inhibition was 19.4% (active).

On to `N=c1n(Cc2ccc(Cl)cc2)c2ccccc2n1CC(O)c1ccco1` (centres undefined), for which the inhibition is 18.4% (active).

With `O=C(Nc1cn(-c2ccccc2)nc1-c1ccccc1)c1ccccc1`, the inhibition is 9.26% (inactive).

On to `Cc1nc2c(C(=O)NCc3cccs3)cnn2c(C)c1Cc1ccc(F)cc1`, for which the inhibition is 11.8% (inactive).

For the compound `Cc1nnc(NC(=O)/C=C/c2ccco2)s1`, the inhibition is 10.7% (inactive).

Turning to `Cc1ccc(OCC(=O)Nn2cnc3ccccc32)cc1`, the inhibition was 2.86% (inactive).

As for `CC(C)C(c1nnnn1CCc1ccccc1)N1CCN(C(=O)c2ccco2)CC1` (centres undefined), the inhibition was 3.59% (inactive).

For the compound `O=C(COC(=O)/C(=C/c1cccs1)c1cccs1)NCc1ccccc1Cl`, the inhibition is 5.33% (inactive).

Turning to `Cc1ccc(CN2CCN(/N=C/c3cccnc3)CC2)c(C)c1`, the inhibition was 2.92% (inactive).

Regarding `O=C1CC(c2ccccc2)CC(O)=C1C=NCCN1CCOCC1` (centres undefined), the inhibition was 0.58% (inactive).

Turning to `O=C(NCCCO)/C(=C\C=C\c1ccccc1)NC(=O)c1ccccc1Cl`, the inhibition is 1.12% (inactive).

As for `Cc1ccc(O)c(CNc2nc3ccccc3n2C)c1`, the inhibition is -2.2% (inactive).

On to `OCCCN1c2ccccc2Nc2nnc(-c3ccccc3)cc21`, for which the inhibition is 3.77% (inactive).

`COc1ccc(S(=O)(=O)NC(C)C)cc1C(=O)NC1CCCCC1`: the inhibition is 5.96% (inactive).

Regarding `Cc1nc2nc3c(cn2n1)C(=O)CC(c1ccccc1)C3` (centres undefined), the inhibition was 2.84% (inactive).

With `Cc1ccc2[nH]cc(CCNC(=O)c3ccc([N+](=O)[O-])cc3)c2c1`, the inhibition was -0.38% (inactive).

Take `COCc1nc2ccccc2n1Cc1ccccc1Br`: the inhibition is 4.55% (inactive).

Take `Cc1cccc(N2Cc3ccccc3C2=NC(=O)c2ccc(Cl)nc2)c1`: the inhibition is 1.24% (inactive).

On to `CCC(=O)Nc1nc2ccccc2n1Cc1ccccc1C`, for which the inhibition is 3.41% (inactive).

As for `CCN(c1ccc(NC(=O)COC(=O)CCc2nc3ccccc3n2-c2ccccc2)cc1)C(C)C`, the inhibition was -0.2% (inactive).

Take `CCOc1ccc(NC(=O)c2ccc(CSc3nnnn3C)cc2)cc1`: the inhibition was 1.22% (inactive).
